Data taken from the supplement of paper PMC10849652.
About 7,900 targets were measured; listed, in parts, are those with a hit and a random draw of the rest. About 0.6% of all pairs of compound and target were hits.

compound: CCn1c(C(=O)N(C2CC2)C2CC2)cc2c3c(ncn3C)c(Nc3cc(C)n(C)n3)nc21; assay: log2 fold change, soluble protein after heating vs DMSO (PISA); higher = thermal stabilisation; K562 cells, 10 uM, 30 min; active = over 0.2 and 3.5 SD of the protein, either way, in both replicates (recomputed)
Procedure, shortened: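 Values are thermal stability changes relative to control samples and are taken from duplicates. They are stated as log2 fold changes. Before quantification by TMTpro 16plex LC-MS/MS with equalised channel sums, K562 cells at 2×10^6 cells/mL were treated with 10 μM compound for 30 min, heated in aliquots for 3 min across 48°C-58°C, pooled, extracted in PBS with 0.5% NP-40 at 4°C, and centrifuged at 21,000xg for 90 min to give the soluble supernatant.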

Sequence of UniProt P05543 (P05543 whole entry, looked up): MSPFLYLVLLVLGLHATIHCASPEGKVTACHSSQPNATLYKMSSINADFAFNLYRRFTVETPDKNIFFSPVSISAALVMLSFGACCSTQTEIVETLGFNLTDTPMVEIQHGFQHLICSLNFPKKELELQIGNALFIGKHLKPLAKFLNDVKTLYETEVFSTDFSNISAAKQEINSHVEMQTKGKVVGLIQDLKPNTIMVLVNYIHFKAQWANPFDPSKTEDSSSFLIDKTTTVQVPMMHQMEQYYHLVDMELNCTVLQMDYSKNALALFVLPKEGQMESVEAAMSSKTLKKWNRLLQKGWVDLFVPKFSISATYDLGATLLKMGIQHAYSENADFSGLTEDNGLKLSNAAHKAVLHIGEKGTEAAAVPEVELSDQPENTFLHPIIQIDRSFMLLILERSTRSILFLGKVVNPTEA
Sequence of UniProt Q96ER3 (Q96ER3 whole entry, looked up): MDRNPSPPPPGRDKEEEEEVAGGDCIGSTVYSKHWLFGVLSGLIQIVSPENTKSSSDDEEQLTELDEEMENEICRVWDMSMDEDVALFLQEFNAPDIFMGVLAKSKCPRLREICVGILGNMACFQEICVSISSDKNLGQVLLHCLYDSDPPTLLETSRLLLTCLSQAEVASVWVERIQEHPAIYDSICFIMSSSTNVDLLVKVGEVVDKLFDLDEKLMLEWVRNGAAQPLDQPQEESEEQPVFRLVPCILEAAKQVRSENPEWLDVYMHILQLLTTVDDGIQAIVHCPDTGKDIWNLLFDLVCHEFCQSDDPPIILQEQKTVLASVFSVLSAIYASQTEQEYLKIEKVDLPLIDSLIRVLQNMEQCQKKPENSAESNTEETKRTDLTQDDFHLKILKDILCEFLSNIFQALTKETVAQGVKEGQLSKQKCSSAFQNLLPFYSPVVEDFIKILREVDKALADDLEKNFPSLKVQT
Sequence of UniProt Q96DX4 (Q96DX4 whole entry, looked up): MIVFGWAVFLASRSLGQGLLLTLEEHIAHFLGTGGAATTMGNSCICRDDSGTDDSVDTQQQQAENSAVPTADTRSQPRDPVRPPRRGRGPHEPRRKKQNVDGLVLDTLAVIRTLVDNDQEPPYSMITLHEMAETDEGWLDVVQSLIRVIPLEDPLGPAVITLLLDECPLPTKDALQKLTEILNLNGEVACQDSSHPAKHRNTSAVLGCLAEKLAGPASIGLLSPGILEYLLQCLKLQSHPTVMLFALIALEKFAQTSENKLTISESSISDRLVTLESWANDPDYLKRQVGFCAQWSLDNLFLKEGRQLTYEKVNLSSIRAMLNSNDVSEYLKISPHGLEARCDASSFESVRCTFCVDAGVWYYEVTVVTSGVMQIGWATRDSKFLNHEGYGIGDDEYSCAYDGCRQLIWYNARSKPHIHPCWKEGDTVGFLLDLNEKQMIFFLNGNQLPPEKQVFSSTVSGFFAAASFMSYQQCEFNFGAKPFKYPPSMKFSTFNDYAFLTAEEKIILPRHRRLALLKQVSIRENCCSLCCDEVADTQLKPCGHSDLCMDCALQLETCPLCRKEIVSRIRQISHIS
Sequence of UniProt O14730 (O14730 whole entry, looked up): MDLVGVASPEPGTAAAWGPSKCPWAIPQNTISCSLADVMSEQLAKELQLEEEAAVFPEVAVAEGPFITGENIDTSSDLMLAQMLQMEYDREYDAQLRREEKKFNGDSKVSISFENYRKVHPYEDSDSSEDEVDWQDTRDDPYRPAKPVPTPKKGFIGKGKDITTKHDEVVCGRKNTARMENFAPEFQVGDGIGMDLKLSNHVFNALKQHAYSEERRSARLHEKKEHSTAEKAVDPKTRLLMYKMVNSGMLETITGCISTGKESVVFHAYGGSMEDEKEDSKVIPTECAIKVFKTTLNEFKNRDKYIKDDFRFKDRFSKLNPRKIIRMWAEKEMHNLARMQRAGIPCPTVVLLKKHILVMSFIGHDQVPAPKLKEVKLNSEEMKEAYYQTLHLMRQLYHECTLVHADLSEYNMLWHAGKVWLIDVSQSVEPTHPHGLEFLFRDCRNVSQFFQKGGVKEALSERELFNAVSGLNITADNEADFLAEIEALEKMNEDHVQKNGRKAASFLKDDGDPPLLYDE
Sequence of UniProt Q86TU7 (Q86TU7 whole entry, looked up): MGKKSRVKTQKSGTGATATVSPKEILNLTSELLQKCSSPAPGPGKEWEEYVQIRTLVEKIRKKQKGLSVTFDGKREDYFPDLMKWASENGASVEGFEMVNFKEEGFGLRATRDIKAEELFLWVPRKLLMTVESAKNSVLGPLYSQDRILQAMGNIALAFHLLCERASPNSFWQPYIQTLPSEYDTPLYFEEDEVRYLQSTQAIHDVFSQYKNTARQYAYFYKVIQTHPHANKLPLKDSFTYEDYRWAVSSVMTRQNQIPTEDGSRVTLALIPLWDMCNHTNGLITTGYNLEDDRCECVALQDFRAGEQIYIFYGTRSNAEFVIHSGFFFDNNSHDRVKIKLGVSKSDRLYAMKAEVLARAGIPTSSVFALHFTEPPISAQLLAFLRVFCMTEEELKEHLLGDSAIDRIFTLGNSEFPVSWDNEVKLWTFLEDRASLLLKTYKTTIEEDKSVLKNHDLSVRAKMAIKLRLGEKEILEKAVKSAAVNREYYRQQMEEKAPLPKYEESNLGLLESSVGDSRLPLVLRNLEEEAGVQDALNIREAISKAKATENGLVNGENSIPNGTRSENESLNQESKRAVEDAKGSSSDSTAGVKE
Sequence of UniProt Q5T8P6 (Q5T8P6 whole entry, looked up): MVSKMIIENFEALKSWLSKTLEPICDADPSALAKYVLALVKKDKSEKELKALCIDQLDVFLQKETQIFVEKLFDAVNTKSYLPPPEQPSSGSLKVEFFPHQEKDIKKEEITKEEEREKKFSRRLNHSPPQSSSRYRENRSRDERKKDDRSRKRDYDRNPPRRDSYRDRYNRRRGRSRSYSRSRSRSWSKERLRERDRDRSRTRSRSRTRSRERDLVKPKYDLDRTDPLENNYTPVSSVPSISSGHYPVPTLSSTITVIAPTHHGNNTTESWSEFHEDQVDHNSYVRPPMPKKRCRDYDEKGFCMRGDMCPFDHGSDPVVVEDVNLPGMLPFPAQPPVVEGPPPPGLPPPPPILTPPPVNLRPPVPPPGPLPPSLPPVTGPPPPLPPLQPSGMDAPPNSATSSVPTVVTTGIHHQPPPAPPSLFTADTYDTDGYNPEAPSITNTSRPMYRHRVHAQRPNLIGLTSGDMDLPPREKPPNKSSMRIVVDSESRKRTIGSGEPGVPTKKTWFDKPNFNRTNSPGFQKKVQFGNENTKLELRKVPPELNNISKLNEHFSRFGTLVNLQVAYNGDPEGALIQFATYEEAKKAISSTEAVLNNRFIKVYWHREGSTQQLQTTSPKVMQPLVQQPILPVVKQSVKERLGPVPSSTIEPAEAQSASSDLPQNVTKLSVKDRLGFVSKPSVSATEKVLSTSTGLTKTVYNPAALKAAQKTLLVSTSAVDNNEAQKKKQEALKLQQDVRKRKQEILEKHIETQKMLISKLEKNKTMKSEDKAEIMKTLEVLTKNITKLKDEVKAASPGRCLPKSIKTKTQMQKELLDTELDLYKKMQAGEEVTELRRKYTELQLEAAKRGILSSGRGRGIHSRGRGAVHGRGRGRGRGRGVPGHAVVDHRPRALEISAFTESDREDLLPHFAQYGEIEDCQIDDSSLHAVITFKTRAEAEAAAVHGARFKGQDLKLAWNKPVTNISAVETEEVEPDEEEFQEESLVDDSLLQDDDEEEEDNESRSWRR
Sequence of UniProt Q15418 (Q15418 whole entry, looked up): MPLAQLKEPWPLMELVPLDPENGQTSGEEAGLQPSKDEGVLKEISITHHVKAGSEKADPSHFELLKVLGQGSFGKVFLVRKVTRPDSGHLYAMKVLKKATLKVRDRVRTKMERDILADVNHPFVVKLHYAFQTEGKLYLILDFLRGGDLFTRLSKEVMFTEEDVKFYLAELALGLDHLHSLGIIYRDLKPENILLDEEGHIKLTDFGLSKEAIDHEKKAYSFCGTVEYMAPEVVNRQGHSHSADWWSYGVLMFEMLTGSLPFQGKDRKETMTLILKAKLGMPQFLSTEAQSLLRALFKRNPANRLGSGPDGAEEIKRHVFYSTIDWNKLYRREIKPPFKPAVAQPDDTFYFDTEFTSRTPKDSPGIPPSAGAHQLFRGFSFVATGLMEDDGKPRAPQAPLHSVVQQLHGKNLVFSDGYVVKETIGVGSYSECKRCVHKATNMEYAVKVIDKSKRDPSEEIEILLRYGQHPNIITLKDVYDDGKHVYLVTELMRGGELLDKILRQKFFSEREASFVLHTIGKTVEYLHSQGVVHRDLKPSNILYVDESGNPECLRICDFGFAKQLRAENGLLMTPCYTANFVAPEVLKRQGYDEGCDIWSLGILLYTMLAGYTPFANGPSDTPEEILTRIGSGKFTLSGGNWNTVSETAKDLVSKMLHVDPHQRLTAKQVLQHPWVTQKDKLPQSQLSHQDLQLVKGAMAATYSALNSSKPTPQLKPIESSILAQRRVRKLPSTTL
Sequence of UniProt Q9NX18 (Q9NX18 whole entry, looked up): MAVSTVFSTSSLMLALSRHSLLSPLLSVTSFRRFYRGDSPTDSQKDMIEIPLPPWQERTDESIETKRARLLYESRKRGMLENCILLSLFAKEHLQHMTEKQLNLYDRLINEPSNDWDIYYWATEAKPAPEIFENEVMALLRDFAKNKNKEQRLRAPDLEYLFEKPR
Sequence of UniProt Q8IZQ5 (Q8IZQ5 whole entry, looked up): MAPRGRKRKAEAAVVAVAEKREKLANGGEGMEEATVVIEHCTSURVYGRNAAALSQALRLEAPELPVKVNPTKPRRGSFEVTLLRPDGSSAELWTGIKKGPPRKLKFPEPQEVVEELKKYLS
Sequence of UniProt Q8N5L8 (Q8N5L8 whole entry, looked up): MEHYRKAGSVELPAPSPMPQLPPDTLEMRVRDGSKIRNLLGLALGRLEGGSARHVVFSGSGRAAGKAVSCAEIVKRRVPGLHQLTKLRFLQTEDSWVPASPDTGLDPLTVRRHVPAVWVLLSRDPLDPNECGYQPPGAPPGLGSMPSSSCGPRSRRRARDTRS
Sequence of UniProt P61586 (P61586 whole entry, looked up): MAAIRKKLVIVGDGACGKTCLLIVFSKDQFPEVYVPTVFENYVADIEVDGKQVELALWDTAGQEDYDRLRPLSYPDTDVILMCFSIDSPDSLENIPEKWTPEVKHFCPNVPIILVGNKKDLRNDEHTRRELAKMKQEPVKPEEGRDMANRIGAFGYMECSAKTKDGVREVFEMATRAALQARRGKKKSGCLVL

log2 fold change, inactive:
RUNX1 isoform 8 (UniProt Q01196) 0.035
RPS12 (UniProt P25398) -0.002
SLC18B1 (UniProt Q6NT16) 0.068
SHROOM2 (UniProt Q13796) -0.203
RNASEH2A (UniProt O75792) -0.002
RIPK1 (UniProt Q13546) -0.046
SERPINA7 (UniProt P05543) 0.073
SH3GL1 (UniProt Q99961) -0.077
RMC1 (UniProt Q96DM3) -0.041
SGPL1 (UniProt O95470) 0.01
RSPRY1 (UniProt Q96DX4) 0.006
SELENOH (UniProt Q8IZQ5) 0.024
SCD (UniProt O00767) 0.103
SKP1 (UniProt P63208) 0.035
SENP6 (UniProt Q9GZR1) 0.029
RPP25L (UniProt Q8N5L8) -0.052
RHOA (UniProt P61586) 0.024
RRS1 (UniProt Q15050) 0.051
RPS2 (UniProt P15880) 0.045
RB1 (UniProt P06400) -0.016
RBM12 (UniProt Q9NTZ6) -0.08
SASH1 (UniProt O94885) -0.012
RCC1 isoform 2 (UniProt P18754) -0.185
RBM26 isoform 2 (UniProt Q5T8P6) -0.061
SETD3 (UniProt Q86TU7) -0.004
RANBP2 (UniProt P49792) -0.063
RDH13 (UniProt Q8NBN7) 0.009
SAAL1 (UniProt Q96ER3) -0.038
SDHAF2 (UniProt Q9NX18) 0.053
RPS18 (UniProt P62269) -0.029
RPTOR (UniProt Q8N122) 0.001
RELA (UniProt Q04206) 0.027
RPS6KA1 isoform 2 (UniProt Q15418) 0.127
RIOK3 (UniProt O14730) 0.001
